The record followed here is PubChem BioAssay (EPA / NIEHS).

Values joined by “and” are separate entries in the source; they are usually repeats but may differ in a detail not shown here. Equal values may be shown once. The source holds several records for some structures; these can differ, active in one and inactive in another. Active and inactive are the calls of the source. How the source made its calls: active means hit-call score of the fitted dose curve at least 0.9, where 1 is the maximum; inactive means score below 0.9.

In experiment [1] the target is Transcription factor E2F1 (Homo sapiens) (UniProt Q01094). Description: ATG_E2F_CIS: Attagene CIS-FACTORIAL HepG2 Assay for human E2F Transcription Factor 1 (AID 2282935). Particulars: HepG2 Attagene cis-reporter, E2F reporter RNA transcripts; actives raise or lower the signal. The method, boiled down: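 Measures reporter transcript levels via RT-PCR with capillary electrophoresis detection in HepG2 cells harboring cis-regulated reporter units; 24 h post-dose; bidirectional curve fitting with DMSO as baseline.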

Experiment [2] in a line: ATG_E_Box_CIS: Attagene CIS-FACTORIAL HepG2 Assay for human Enhancer Box (E-box) (AID 2282936). As to conditions: HepG2 E-box cis-reporter transcription, actives raise or lower the signal. In short, it runs like this:
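First, HepG2 cells receive multiple cis-regulated reporter constructs by transient transfection. Next, chemicals are applied for 24 h. Finally, reporter mRNA is quantified via RT-PCR and capillary electrophoresis, with DMSO as baseline.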

The nature of experiment [3]: ATG_M_61_CIS: Attagene CIS-FACTORIAL HepG2 Assay for M61 Transcription Factor (Internal Marker) (AID 2282937). As to conditions: HepG2 Attagene CIS-FACTORIAL M61 internal marker reporter; actives raise or lower the signal. In short, it runs like this:
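Background-control endpoint: HepG2 cells with cis-regulated reporter constructs, 24 h exposure, reporter mRNA detected via fluorescent primer extension and capillary electrophoresis; values from bidirectional fitting with DMSO baseline.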

Experiment [4] in a line: ATG_EGR_CIS: Attagene CIS-FACTORIAL HepG2 Assay for human Early Growth Response 1 (EGR1) (AID 2282938). Particulars: HepG2 Attagene CIS-FACTORIAL EGR reporter mRNA; actives raise or lower the signal. The method, boiled down: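 Endpoint derived by bidirectional fitting versus DMSO vehicle. Method: cis-promoter reporter units transfected into HepG2, 24 h dosing, RNA isolation, RT-PCR with 6-FAM primer extension and HpaI digestion, then capillary electrophoresis fluorescence detection.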

Experiment [5] can be described thus: ATG_M_19_CIS: Attagene CIS-FACTORIAL HepG2 Assay for M19 Transcription Factor (Internal Marker) (AID 2282939). Particulars: HepG2 Attagene CIS-FACTORIAL M19 internal marker reporter; actives raise or lower the signal. In short, it runs like this:
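In this multiplexed cell assay, transiently transfected HepG2 reporter units report endogenous transcription-factor activity; after 24 hours of treatment, labelled reporter cDNA fragments are quantified by capillary electrophoresis and fitted bidirectionally against DMSO.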

Experiment [6] is described as follows: ATG_ERE_CIS: Attagene CIS-FACTORIAL HepG2 Assay for Estrogen Response Element (ERE) (AID 2282940). As to conditions: HepG2 ERE cis-reporter, Attagene RNA transcript; actives raise or lower the signal. The method, boiled down:
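Measuring endogenous transcription factor output, the assay doses transfected HepG2 cells for 24 hours and quantifies reporter transcripts by fluorescent RT-PCR and capillary electrophoresis, with DMSO as baseline.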

Experiment [7] is described as follows: ATG_Ets_CIS: Attagene CIS-FACTORIAL HepG2 Assay for human Erythroblast Transformation Specific (ETS) (AID 2282941). As to conditions: HepG2 ETS cis-reporter transcription, actives raise or lower the signal. The method, boiled down:
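Steps: transfect HepG2 with multiple reporter units; treat compound 24 h; isolate RNA, DNase-treat, reverse-transcribe; PCR-amplify, label with 6-FAM, digest with HpaI; separate by capillary electrophoresis. Activity fitted both directions versus DMSO.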

Experiment [8] concerns the target Hepatocyte nuclear factor 3-beta (Homo sapiens) (UniProt Q9Y261). Briefly: ATG_FoxA2_CIS: Attagene CIS-FACTORIAL HepG2 Assay for human Forkhead box A2 (FOXA2) (AID 2282942). As to conditions: HepG2 cis-reporter transcription factor activity, 24 h; actives raise or lower the signal. In short, it runs like this: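 Measured: reporter mRNA induction or loss in HepG2 transiently carrying multiple cis-regulated reporter units, 24 h after dosing. Quantified by RT-PCR plus capillary electrophoresis, normalised to DMSO.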

Experiment [9] can be described thus: ATG_FoxO_CIS: Attagene CIS-FACTORIAL HepG2 Assay for human Forkhead box O (FoxO) (AID 2282943). As to conditions: HepG2 Attagene cis-reporter, FoxO element, mRNA; actives raise or lower the signal. In short, it runs like this:
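Read-out: fluorescence of 6-FAM-labelled reporter cDNA fragments resolved by capillary electrophoresis. Transiently transfected HepG2 cells were dosed for 24 h; activity fitted in both directions relative to DMSO controls.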

Experiment [10] is described as follows: ATG_GATA_CIS: Attagene CIS-FACTORIAL HepG2 Assay for human GATA Binding Protein (AID 2282944). Particulars: HepG2 GATA cis-element reporter, Attagene multiplex mRNA; actives raise or lower the signal. The method, boiled down:
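Measures endogenous transcription factor-driven reporter mRNA in HepG2 cells transiently carrying cis-regulated constructs. 24 h dosing; RNA via oligo(dT) reverse transcription, PCR, HpaI digestion, capillary electrophoresis; fitted relative to DMSO.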

Chain of Hepatocyte nuclear factor 3-beta (Homo sapiens) (Q9Y261 whole entry, looked up): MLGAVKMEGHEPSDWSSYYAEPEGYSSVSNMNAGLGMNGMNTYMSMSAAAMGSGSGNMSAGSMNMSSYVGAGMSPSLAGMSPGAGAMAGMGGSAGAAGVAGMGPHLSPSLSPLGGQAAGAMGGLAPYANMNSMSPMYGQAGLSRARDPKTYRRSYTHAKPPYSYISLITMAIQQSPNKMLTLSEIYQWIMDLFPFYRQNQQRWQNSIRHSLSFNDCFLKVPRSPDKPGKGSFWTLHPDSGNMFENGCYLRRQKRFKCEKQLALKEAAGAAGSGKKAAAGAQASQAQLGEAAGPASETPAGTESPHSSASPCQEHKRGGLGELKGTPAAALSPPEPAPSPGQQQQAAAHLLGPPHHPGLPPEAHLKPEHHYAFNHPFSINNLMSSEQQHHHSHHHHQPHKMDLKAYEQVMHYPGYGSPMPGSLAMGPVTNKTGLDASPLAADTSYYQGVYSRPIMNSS
Chain of Transcription factor E2F1 (Homo sapiens) (Q01094 whole entry, looked up): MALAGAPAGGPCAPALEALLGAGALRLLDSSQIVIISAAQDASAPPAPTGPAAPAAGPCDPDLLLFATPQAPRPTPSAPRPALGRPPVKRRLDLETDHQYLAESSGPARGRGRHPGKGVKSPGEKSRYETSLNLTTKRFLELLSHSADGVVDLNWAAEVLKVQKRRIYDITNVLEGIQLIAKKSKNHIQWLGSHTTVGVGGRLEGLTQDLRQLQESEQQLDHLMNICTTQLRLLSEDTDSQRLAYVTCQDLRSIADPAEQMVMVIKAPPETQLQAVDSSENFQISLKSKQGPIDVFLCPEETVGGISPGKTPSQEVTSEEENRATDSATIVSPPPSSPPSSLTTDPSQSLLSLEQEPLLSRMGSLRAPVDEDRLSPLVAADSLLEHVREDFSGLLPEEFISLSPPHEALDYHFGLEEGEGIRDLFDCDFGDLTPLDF

On to `NC(=O)NC(N)=O`, for which the molecule was called inactive in experiment [1], in [2], in experiment [3], in experiment [4], in [5] and in experiment [6]. For the same molecule, the result in experiment [7], in experiment [8], in experiment [9] and in [10] was inactive.
Turning to `CCCCCCCCCCCCN1CCOCC1`, the outcome in experiment [1], in experiment [2], in experiment [3], in experiment [4], in experiment [5] and in experiment [6] was inactive. In addition, the molecule was classed as inactive in experiment [7], in experiment [8], in [9] and in [10].
For the molecule `O=C(c1ccc(OCCN2CCCCC2)cc1)c1c(-c2ccc(O)cc2)sc2cc(O)ccc12`, the molecule was called inactive in experiment [1], in experiment [2], in [3], in experiment [4], in experiment [5] and in experiment [7]. Further, the result in [8], in experiment [9] and in experiment [10] was inactive. Also, the AC50 in [2] is 11.1 µM (active) and 7.95 µM (active); in experiment [4], 11.1 µM (active) and 12.6 µM (active) and 7.51 µM (active); in [5], 11.3 µM (active) and 11.1 µM (active); in experiment [7], 13.6 µM (active) and 17 µM (active).
Turning to `C#C[C@]1(O)CC[C@H]2[C@@H]3CCc4cc(O)ccc4[C@H]3CC[C@@]21C`, the AC50 was 60.4 µM (active) in experiment [1]; 41.2 µM (active) and 29.9 µM (active) in [2]; 171 µM (active) in experiment [5]; 100 µM (active) in [7]; 180 µM (active) and 72.5 µM (active) and 50.9 µM (active) in experiment [9]; 139 µM (active) and 142 µM (active) in [10]. Moreover, the call in [1], in experiment [2], in experiment [3], in [4], in experiment [5] and in experiment [7] was inactive. In addition, the call in [8], in [9] and in experiment [10] was inactive.
With `CCOC(=O)CC(C)C`, the molecule was classed as inactive in [1], in experiment [2], in experiment [3], in experiment [4], in experiment [5] and in [6]. For the same molecule, the result in experiment [7], in [8] and in [9] was inactive.
As for `O=C(C=Cc1ccccc1)OCCCc1ccccc1`, the call in experiment [1], in experiment [2], in [3], in [4], in [5] and in experiment [7] was inactive. Besides, the result in experiment [8] and in experiment [9] was inactive. The AC50 in experiment [6] is 29.7 µM (active).
Consider `CC(C)N(c1ccccc1)C(C)C`, for which the call in experiment [1], in experiment [2], in experiment [3], in experiment [4], in experiment [5] and in [6] was inactive. The result in [7], in experiment [8] and in experiment [9] was inactive.
In the case of `CC(C)CCCC(C)(C)O`, the molecule was called inactive in [1], in experiment [2], in experiment [3], in [4], in experiment [5] and in experiment [6]. For the same molecule, the molecule was classed as inactive in experiment [7], in experiment [8], in experiment [9] and in [10].
Consider `O=C1CCC(=O)N1`, for which the outcome in experiment [1], in experiment [2], in [3], in experiment [4], in experiment [5] and in experiment [6] was inactive. Also, the outcome in [7], in experiment [8], in experiment [9] and in experiment [10] was inactive.
Consider `CCCCCCCC(=O)N(C)C`, for which the result in experiment [1], in experiment [2], in experiment [3], in experiment [4], in experiment [5] and in experiment [6] was inactive. The call in experiment [7], in experiment [8] and in [9] was inactive.
With `O=S1(=O)CC(Cl)(Cl)C(Cl)(Cl)C1`, the molecule was classed as inactive in experiment [1], in experiment [3], in [5], in experiment [6], in [7] and in [8]. Moreover, the molecule was called inactive in experiment [9] and in experiment [10]. For the same molecule, the AC50 in experiment [2] was 2.8 µM (active); in experiment [4] it was 6.17 µM (active).
For the molecule `CC(=O)CCC(=O)O`, the molecule was called inactive in experiment [1], in experiment [2], in experiment [3], in experiment [4], in [5] and in [6]. Besides, the outcome in experiment [7], in experiment [8], in experiment [9] and in experiment [10] was inactive.
Consider `CC/C=C\CCOC(=O)C(C)C`, for which the result in [1], in [2], in experiment [3], in experiment [4], in experiment [5] and in experiment [6] was inactive. The outcome in experiment [7], in experiment [8], in experiment [9] and in experiment [10] was inactive.
Regarding `CC(=O)C1=C(C)[C@@H]2C[C@@]3(C1)[C@H](C)CC[C@H]3C2(C)C`, the AC50 in experiment [1] is 139 µM (active); in [3], 75.3 µM (active); in experiment [5], 100 µM (active); in experiment [6] it was 68.1 µM (active). The outcome in experiment [2], in [4], in experiment [7], in [8], in experiment [9] and in [10] was inactive.
Consider `CC(=O)CCC=C(C)CCC=C(C)C`, for which the molecule was classed as inactive in experiment [1], in experiment [2], in experiment [3], in [4], in [5] and in [6]. Further, the outcome in experiment [7], in [8], in experiment [9] and in experiment [10] was inactive.
In the case of `CCCCN(CCCC)CCCCCCN(CCCC)CCCC`, the molecule was called inactive in [1], in experiment [2], in experiment [3], in experiment [4], in [5] and in experiment [6]. The molecule was classed as inactive in experiment [7], in [8], in experiment [9] and in [10].
Consider `CC1COC(=O)O1` (centres undefined), for which the molecule was called inactive in experiment [1], in experiment [2], in [3], in experiment [4], in experiment [5] and in experiment [6]. Also, the molecule was called inactive in [7], in experiment [8], in [9] and in experiment [10].
On to `CC(C)(C)c1ccc(S)cc1`, for which the molecule was classed as inactive in experiment [1], in [2], in experiment [3], in experiment [4], in experiment [5] and in [6]. Moreover, the outcome in experiment [7], in experiment [8], in [9] and in experiment [10] was inactive.
As to `CNC(=C[N+](=O)[O-])NCCSCc1ccc(CN(C)C)o1`, the molecule was classed as inactive in experiment [1], in experiment [2], in experiment [3], in experiment [4], in experiment [5] and in experiment [6]. For the same molecule, the outcome in experiment [7], in experiment [8], in experiment [9] and in experiment [10] was inactive.
For the molecule `CCCCOCCOCCO`, the outcome in experiment [1], in [2], in experiment [3], in experiment [4], in experiment [5] and in [6] was inactive. The molecule was classed as inactive in experiment [7], in experiment [8], in experiment [9] and in [10].
On to `[O-]/[N+](=N\O)c1ccccc1`, for which the molecule was classed as inactive in experiment [1], in experiment [2], in experiment [3], in experiment [4], in experiment [5] and in experiment [7]. The call in [8], in [9] and in experiment [10] was inactive. Further, the AC50 in experiment [6] is 27.7 µM (active).
Turning to `CCC(C)(C)C1CCC(=O)CC1`, the molecule was classed as inactive in [1], in experiment [2], in experiment [3], in experiment [4], in experiment [5] and in experiment [7]. In addition, the outcome in [8], in experiment [9] and in [10] was inactive. In experiment [6], the AC50 was 16.7 µM (active).

As a reminder, the AC50 is the concentration giving half of the maximal activity seen.
